# Data as given in PubChem BioAssay AID1053124 (Broad Institute, 2014).
# Potency and affinity values are given separately. Active and inactive are the calls of the source.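 How the source made its calls: active means cell killing whose fitted half-effect concentration is at most twice the top valid dose tested; inconclusive means flat curve with 30 to 70% killing, or a poor fit; inactive means effect in the rising direction, plus the rest.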
# Assay: A549 cell cytotoxicity, dose response, cytotoxicity control, ATP luminescence, cherry-pick, set 2 (AID 1053124)
# Details: A549 viability, ATP luminescence (CellTiter-Glo), 72 h; series mostly up to 26 µM
row,SMILES,outcome
1,N#CC1=C(N)Oc2cc(O)ccc2C1c1ccc2c(c1)OCO2 (stereo not drawn),inactive
2,CC12CC(c3ccccc3O1)C(C(=O)OCc1ccccc1)C(=O)N2 (stereo not drawn),inactive
3,CC(C)OP(=O)(O)NC(=O)c1ccccc1,inactive
